Data as given in PubChem BioAssay AID1053173 (Broad Institute, 2014).
The whole screen tested about 1,500 compounds, of which about 390 (26%) were called active. How the calls were made is not given here. The list is a sample of the results. Entries with a potency or affinity are not part of this list.

The compounds below were run against Histone-lysine N-methyltransferase NSD2 (Homo sapiens) (UniProt O96028) (assay: NSD2 methyltransferase inhibitors, dose response, biochemical, AlphaScreen, cherry-picked samples (AID 1053173)). Conditions: NSD2 H4 peptide methylation, 120 min; series mostly up to 10 µM.
Histone-lysine N-methyltransferase NSD2 (Homo sapiens), sequence (O96028 whole entry, looked up): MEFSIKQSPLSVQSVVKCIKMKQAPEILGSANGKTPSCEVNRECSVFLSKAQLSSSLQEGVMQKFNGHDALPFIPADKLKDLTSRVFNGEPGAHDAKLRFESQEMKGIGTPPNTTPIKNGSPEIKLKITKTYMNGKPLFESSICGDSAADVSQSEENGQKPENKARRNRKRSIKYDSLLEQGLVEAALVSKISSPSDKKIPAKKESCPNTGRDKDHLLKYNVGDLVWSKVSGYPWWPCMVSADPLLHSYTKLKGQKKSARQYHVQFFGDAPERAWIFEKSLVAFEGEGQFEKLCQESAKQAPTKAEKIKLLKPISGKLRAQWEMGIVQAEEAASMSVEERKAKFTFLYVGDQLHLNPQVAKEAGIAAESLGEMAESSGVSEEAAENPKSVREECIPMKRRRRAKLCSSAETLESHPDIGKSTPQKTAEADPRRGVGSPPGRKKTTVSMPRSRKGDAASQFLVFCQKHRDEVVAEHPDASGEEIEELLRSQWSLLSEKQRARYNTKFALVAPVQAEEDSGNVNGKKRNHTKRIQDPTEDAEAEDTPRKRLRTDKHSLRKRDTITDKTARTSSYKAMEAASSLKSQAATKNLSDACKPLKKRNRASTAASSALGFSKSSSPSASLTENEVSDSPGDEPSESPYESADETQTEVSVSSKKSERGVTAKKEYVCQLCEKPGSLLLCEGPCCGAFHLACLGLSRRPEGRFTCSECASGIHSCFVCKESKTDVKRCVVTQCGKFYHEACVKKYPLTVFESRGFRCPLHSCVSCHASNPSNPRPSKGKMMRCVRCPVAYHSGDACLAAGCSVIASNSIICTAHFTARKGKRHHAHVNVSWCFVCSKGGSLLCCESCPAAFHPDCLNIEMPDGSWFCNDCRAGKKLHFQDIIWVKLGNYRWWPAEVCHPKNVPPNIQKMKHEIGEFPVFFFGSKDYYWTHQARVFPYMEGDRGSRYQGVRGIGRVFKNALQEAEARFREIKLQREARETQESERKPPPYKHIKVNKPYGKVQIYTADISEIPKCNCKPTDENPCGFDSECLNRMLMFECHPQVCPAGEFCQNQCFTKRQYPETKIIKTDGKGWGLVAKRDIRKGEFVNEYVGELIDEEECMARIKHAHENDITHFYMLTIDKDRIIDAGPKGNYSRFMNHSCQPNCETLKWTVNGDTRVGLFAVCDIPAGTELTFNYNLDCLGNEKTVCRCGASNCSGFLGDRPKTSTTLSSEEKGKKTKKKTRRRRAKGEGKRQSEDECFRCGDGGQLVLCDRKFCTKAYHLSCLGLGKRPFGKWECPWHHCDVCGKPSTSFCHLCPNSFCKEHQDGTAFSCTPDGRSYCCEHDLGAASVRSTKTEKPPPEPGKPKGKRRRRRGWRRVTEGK

outcome, inactive:
Cc1cc(C)n(CC(O)COc2c(C)cccc2C)n1 (stereo unspecified)
O=C(CN1CCOCC1)NCCNC(=O)CN1CCOCC1
CCNC(=O)C1(C)CCCN(C(=O)c2ccc3ccccc3n2)C1 (stereo unspecified)
NC(=O)COC(=O)c1ccc(Cl)c(S(=O)(=O)N2CCN(c3ccc(F)cc3)CC2)c1
COc1cc(NC(=O)c2ccccc2)c(OC)cc1NC(=O)CSc1[nH]c(=O)cc(C)c1C#N
Cc1ccc(CC(=O)Nc2nncs2)cc1
CCc1sc(C(=O)Nc2nc(C)cs2)cc1C
Cc1ccc2cccc(OCc3ccc(Br)cc3)c2n1
CC(Nc1ccc2ccccc2c1)C(=O)N/N=C/c1ccncc1 (stereo unspecified)
Cc1sc2nc[nH]c(=S)c2c1-c1ccccc1
O=c1[nH]nc(Br)c(=O)n1C(c1ccccc1)c1ccccc1
O=C(CSc1nccn1-c1ccc(F)cc1)NCc1ccc(F)cc1
Cc1cccc2c(=O)c(C(=O)NCc3ccc(F)cc3)c[nH]c12
CN(Cc1nc2ccccc2c(=O)[nH]1)C(=O)c1cc2c(s1)CCCCC2
O=C(O)COc1ccccc1/C=N/Nc1ccc(S(=O)(=O)Nc2ccc(Cl)cc2)cc1[N+](=O)[O-]
O=C(Nc1ccccc1C(=O)O)c1cncc(Br)c1
Cc1cc(NS(=O)(=O)c2ccc(NC(=O)CSc3nnc(-c4ccncc4)n3Cc3ccco3)cc2)nc(C)n1
O=C(/C=C/c1ccco1)N(c1ccccn1)c1ccccn1
O=C(NNC(=S)Nc1ccccc1)c1ccco1
COc1ccc(CCC(=O)Nc2ccc(S(=O)(=O)Nc3nccc(C)n3)cc2)cc1
Cn1c(N)c(C#N)c2c(c1=S)CSC(C)(C)C2
CCN(C(=O)/C=C/c1ccc2c(c1)OCO2)c1ccccc1
CC(=O)Nc1ccc(S(=O)(=O)NCCSCc2c(Cl)cccc2Cl)cc1
NS(=O)(=O)c1ccc(N/N=C/c2ccc(O)c(O)c2O)c([N+](=O)[O-])c1
CCCCn1c(Cn2nc(C(=O)O)c3ccccc3c2=O)nc2cc(S(N)(=O)=O)ccc21
N#Cc1c2nc3ccccc3nc2n2cc(NC(=O)c3ccc(F)cc3)ccc12
N#Cc1c(N)n(-c2ccc(C(=O)O)cc2)c2nc3ccccc3nc12
CCOC(=O)c1nnn(-c2nonc2OC)c1-c1ccccc1
C=CCn1c(NS(=O)(=O)c2ccccc2)c(S(=O)(=O)c2ccc(C)cc2)c2nc3ccccc3nc21
CCCCn1c(NS(=O)(=O)c2ccccc2)c(S(=O)(=O)c2ccc(C)cc2)c2nc3ccccc3nc21
COc1ccccc1N1CCN(C2CCN(C(=O)c3cccc(F)c3)CC2)CC1
Cc1cccc(NCCNc2cccc(C)c2)c1
COc1cnc(-c2ccccn2)nc1Oc1cccc(C(F)(F)F)c1
COc1cccc(CNC(=O)CSc2nnc3c(n2)[nH]c2ccccc23)c1
CCOc1ccc(S(=O)(=O)N2CCCC(C(=O)NCCN3CCOCC3)C2)cc1Cl (stereo unspecified)
CNC(=O)COC(=O)/C=C/c1cccs1
Cc1ccc(S(=O)(=O)N2CCC(NC(=O)c3cccnc3)CC2)cc1Cl
COc1cccc(C(C(=O)NC2CCCC2)N(C(=O)c2csnn2)C2CC2)c1 (stereo unspecified)
CCc1c(C)nc2ncnn2c1Nc1ccc(C)cc1
CCCCn1nnc(NC(=O)c2ccco2)n1
COc1ccccc1N1CCN(S(=O)(=O)CCNC(=O)c2ccc(Br)o2)CC1
Nc1nc(COC(=O)c2ccco2)nc(Nc2ccccc2)n1
CCC(=O)N1CCN(c2ccc(Cl)cc2NC(=O)c2ccc(Br)o2)CC1
Cc1cc(C)n(-c2nc(NCC(C)O)c3c4c(sc3n2)COC(C)(C)C4)n1 (stereo unspecified)
CC(=O)C1=C(O)C(=O)N(CCc2c[nH]c3ccccc23)C1c1ccco1 (stereo unspecified)
Oc1cccc2c(NC(=S)Nc3ccc(OC(F)F)cc3)cccc12
COc1ccc(-c2nnc(SCC(=O)c3ccc(O)cc3O)o2)cc1
CCCc1cc(=O)[nH]c(SCc2cc(=O)oc3cc(C)c(C(C)C)cc23)n1
CC(=O)c1ccc(N2CCN(C(=O)[C@H](C)NC(=O)c3ccccc3Cl)CC2)cc1
COc1cc(-c2nnn(Cc3ccccc3C)n2)cc(OC)c1OC
O=C1Nc2cc(C(=O)N3CCC(N4CCCCC4)CC3)ccc2S/C1=C\c1ccccc1
CCCc1[nH]n(-c2nc3ccccc3s2)c(=O)c1C=NCCCN(CC)CC
O=C(CSc1ccc(-c2cccnc2)nn1)N1CCCC1
CCn1c(-c2cc3c(C(F)(F)F)nn(C)c3s2)n[nH]c1=S
Cc1ccc(Sc2ncccc2C(N)=O)cc1
Cc1cc(C)cc(NC(=O)C2C3C=CC4(O3)C2C(=O)N(CCCN2CCCC2)C4C(=O)NC2CCCC(C)C2C)c1 (stereo unspecified)
CCOC(=O)Cn1ncc(-c2ccccc2)c1N
Cc1cc(-c2ccc(C)c(S(=O)(=O)N3CCN(c4ccccn4)CC3)c2)on1
C/C(=C\C(=O)c1ccccc1)Nc1ccc(O)cc1
Clc1cccc(N2CCN(CCCN3CCN(c4ccccc4)CC3)CC2)c1
Fc1ccccc1NC(=S)Nc1cccc2cnccc12
